Screening results: PubChem BioAssay, National Center for Advancing Translational Sciences (NCATS)
Rows were chosen to be rich in hits. Some 9% of all compounds tested hit in one or more screens of this group.
ALDH1A1 block: qHTS Assay for Inhibitors of Aldehyde Dehydrogenase 1 (ALDH1A1) | Aldehyde dehydrogenase 1A1 (Homo sapiens), P00352 | Purified ALDH1A1, NADH fluorescence, propionaldehyde substrate | Potency, µM (highest dose often 75.3 µM), for inactives: top-dose activity, negative = inhibition, actives largely listed as inhibitors | 220,000 tested, 7.3% active;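 also: potency is read from the fitted curve at half-maximal effect; plate controls were no enzyme wells and a reference inhibitor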
HPGD block: qHTS Assay for Inhibitors of HPGD (15-Hydroxyprostaglandin Dehydrogenase) | 15-hydroxyprostaglandin dehydrogenase [NAD(+)] (Homo sapiens), P15428 | purified HPGD, NADH fluorescence kinetic, PGE2 substrate | Potency, µM, inactives show at the highest dose activity change, negative = inhibition, hits mostly inhibitors | 150,000 tested, 4.3% active | AID 894, 2007; also: potency is read from the fitted curve at half-maximal effect
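20 nM HPGD preincubated 15 min at room temperature with compound in 50 mM Tris-HCl pH 8, 0.01% Tween 20. Started with 1 mM NAD+ and 30 uM prostaglandin E2; NADH fluorescence (360/450 nm) read 5 times over 30-s intervals, last minus first.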
IMPase cell inh: qHTS Assay for Identifying the Cell-Membrane Permeable IMPase Inhibitors. CHO-M1 cells, IP1 accumulation, HTRF TR-FRET ratio. 120,000 tested, under 10 active. inhibition (IP1 accumulation), % at 46.1 µM; active = well fitted curve in the direction sought with a large enough effect in the signal ratio, not every such curve was filed as active; inconclusive = small, poorly fitted or top-dose-only effect, or a change in a side signal; inactive = no such curve, though single readings can be large or run the other way; the % refers to the signal ratio;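 also: cells stimulated with carbachol in lithium chloride buffer; plate controls were DMSO basal wells for no effect and reference inhibitor wells for full effect; higher means more IMPase inhibition seen as more IP1 and lower FRET ratio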
Target sequence (P97697 whole entry, looked up): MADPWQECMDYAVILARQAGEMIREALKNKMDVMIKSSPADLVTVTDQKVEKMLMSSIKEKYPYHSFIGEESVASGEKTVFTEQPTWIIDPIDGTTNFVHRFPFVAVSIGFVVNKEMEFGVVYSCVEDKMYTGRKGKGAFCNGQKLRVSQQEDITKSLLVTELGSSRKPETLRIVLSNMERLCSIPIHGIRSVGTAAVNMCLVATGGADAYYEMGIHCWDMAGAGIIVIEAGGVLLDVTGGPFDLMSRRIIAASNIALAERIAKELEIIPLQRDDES
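Seeded CHO-M1 cells were dosed with compound at up to 46 uM, stimulated with carbachol for 30 min, then lysed in IP-One detection reagents. Higher IP1 lowers the TR-FRET signal.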
* marks the source's active call; other numbers are inactive results; ? = inconclusive; nt = no result given; [ ] = dose if it differs, or a comment. Unless noted, calls follow the shape of the dose curve; as a rule, active = well fitted inhibition curve with a large enough effect (not every such curve was filed as active); inconclusive = small, poorly fitted or top-dose-only effect, or another doubt; inactive = no such curve, though single readings can be large or run the other way. Unless noted, % is scaled to controls: 0 for no effect and ±100 for the full control effect.

SMILES	ALDH1A1 block	HPGD block	IMPase cell inh
CC(=O)N1CCc2cc(S(=O)(=O)N3CCOCC3)ccc21	8%	-4%	-2
CC(C)Cn1c(SCc2nnc(-c3cccs3)o2)nc(O)cc1=O	-9%	16µM*	11
O=C(Nc1ccc(S(=O)(=O)N2CCCCC2)cc1)C1CCCN(C(=O)c2ccc(Cl)cc2)C1 (stereo unspecified)	-3%	?	nt
O=C1NC2(CCCc3ccccc32)C(=O)N1Cc1nnc(-c2ccccc2Br)o1 (stereo unspecified)	?	-28%	3
COCCNC(=O)c1cc(OC)c(OC)cc1[N+](=O)[O-]	6%	nt	nt
Cc1ccc(Cn2ccc(O)c(Cc3ccccc3)c2=O)cc1	8%	nt	nt
COc1ccccc1N(CC(=O)N/N=C/c1ccc(OCC(=O)NCc2ccco2)cc1)S(=O)(=O)c1ccc(C)cc1	-10%	16µM*	-1
c1ccc(CSc2nnc(-c3cccnc3)o2)cc1	-3%	-24%	?
CCOC(=O)c1cc([N+](=O)[O-])c([N+](=O)[O-])cc1NC(C)=O	8.9µM*	22µM*	nt
NNC(=O)c1cc(O)c(O)c(O)c1	25µM*	nt	nt
O=C(COc1cccc2cccnc12)N1CCc2ccccc2C1	?	?	3
COc1cccc(-n2ccnc2SCC(=O)Nc2cc(OC)ccc2OC)c1	1%	-14%	-1
CCN(/N=C/c1ccc(Cl)cc1)c1cc(=O)n(C)c(=O)[nH]1	?	28µM*	-10
CCC(=O)Nc1sc2c(c1C(N)=O)CCC2	-17%	-14%	-1
O=C(CSc1ccc2ccccc2n1)c1ccc2c(c1)OCO2	?	8.9µM*	16
CCC1(CC)NC(=O)N(CC(=O)N2N=C(c3ccc(Cl)cc3)CC2c2ccco2)C1=O (stereo unspecified)	10%	nt	nt
Cc1ccc(-c2nc3ccccc3[nH]2)cc1NC(=O)c1ccco1	4%	-9%	-5
COc1ccc(-n2c(=O)c(-c3cccs3)nc3cnc(OC)nc32)cc1	22%	nt	nt
CCNc1ncc2nc(-c3cn(C)c4ccccc34)c(=O)n(C[C@H]3CCCO3)c2n1	11%	nt	nt
CCOc1ccc(S(=O)(=O)N(C)c2ccc(OCC(=O)NCc3ccco3)cc2)cc1	?	-13%	7
O=C(NCCC1=CCCCC1)C1CCN(S(=O)(=O)c2cccs2)CC1	13µM*	-2%	-3
O=C(CSc1nnc(CN2CCOCC2)n1-c1ccccc1)N1CCc2ccccc21	7.9µM*	0%	28
COc1ccc(C2CC(=O)c3c([nH]c(C(=O)OCCOc4ccccc4)c3C)C2)cc1OC (stereo unspecified)	nt	nt	6
COc1cc(NC(=O)CSc2nc(C)c(C)c(C)n2)cc(OC)c1	5%	nt	nt
OCc1ccccc1O[C@H]1OC(CO)C(O)C(O)C1O (stereo partly specified)	2%	5%	nt
SMILES	ALDH1A1 block	HPGD block	IMPase cell inh
CCOC(=O)N1CCN(C(=O)Nc2sc3nc4n(c(=O)c3c2C)CCC(C)CC4)CC1 (stereo unspecified)	13µM*	-22%	?
Cc1ccccc1S(=O)(=O)Cc1ccc(C(=O)NCc2ccc(F)cc2)o1	-6%	nt	nt
CCc1ccc(C(=O)CC2(O)C(=O)N(CN3CCOCC3)c3ccccc32)cc1 (stereo unspecified)	0%	-5%	1
Cc1ccc(CN=C(N)Nc2nc(C)cc(C)n2)cc1	4%	nt	nt
Cc1onc(-c2ccccc2)c1C(=O)N1CCN(C)CC1	11%	-5%	1
Cc1ccc(S(=O)(=O)CNC(=S)c2ccc3ccccc3c2)cc1	?	-13%	-6
COC(=O)c1ccc(-c2nn(C)c(=O)c3ccccc23)cc1	?	?	-8
Cc1ccc(S(=O)(=O)N2CCN(C(=O)C3CCN(C(=O)c4ccccc4C)CC3)CC2)cc1C	2%	nt	nt
CC(=O)Nc1ccc(S(=O)(=O)NC2=C(N3CCN(c4ccc(F)cc4)CC3)C(=O)c3ccccc3C2=O)cc1	7.1µM*	-23%	22
O=C(CSc1ncnc2c1oc1ccccc12)N1CCc2ccccc2C1	-3%	4µM*	3
COc1ccc(C(=O)[C@H](Br)[C@H](Br)C(=O)O)cc1	0.28µM*	-13%	nt
Cc1cc2cc(CNC(=O)CC(C)C)ccc2n1C	1%	2.2µM*	2
COc1ccc(-c2cc(C(=O)Oc3ccc(C)c(C)c3)c3ccccc3n2)cc1	nt	nt	-13
COc1ccc(NC(=O)C/C(C)=N/NC(=O)C(=O)NC(C)C)c(OC)c1	3%	nt	nt
Cc1ccc(C)c(S(=O)(=O)Nc2ccc(O)cc2)c1	?	-9%	1
CCN1C(=O)/C(=C/c2cccs2)SC1=Nc1ccc(OC)cc1	-3%	-3%	6
